Screening results: PubChem BioAssay, National Center for Advancing Translational Sciences (NCATS)
HT1080NT lethal: qHTS for induction of synthetic lethality in tumor cells producing 2HG: qHTS for the HT-1080-NT fibrosarcoma cell line | Potency, µM (titrated, usually from 46.1 µM), without a hit: at the top dose activity, negative = less viability, most hits filed as cytotoxic | HT-1080-NT fibrosarcoma viability, CellTiter-Glo ATP luminescence, 48 h | hit rate 1.6% among 360,000 | AID 686970, 2013;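 also: NT is the 2HG producing partner of a matched IDH1 knockdown line; potency is read from the fitted curve at half-maximal effect; 0% = DMSO-treated cells and -100% = media-only wells without cells; nearly all actives have a fitted effect of over 55% in size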
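Luminescent CellTiter-Glo readout after 48 hours of compound exposure at 37 degrees C defined viability of HT-1080-NT cells. Activity was normalized to DMSO wells and cell-free media wells; concentration-response curves were fitted and assigned curve classes.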
ALOX12 inh: Primary qHTS assay for inhibitors of human arachidonate 12S-lipoxygenase (ALOX12): Round 2; Polyunsaturated fatty acid lipoxygenase ALOX12 (Homo sapiens), P18054; purified 12hLO, xylenol orange hydroperoxide absorbance; Potency, µM (series often up to 108 µM), for the others: top-dose activity change, negative = inhibition, actives largely listed as inhibitors; hit rate 1.1% among 580,000; AID 1671190, 2021; also: potency is read from the fitted curve at half-maximal effect
Target sequence (P18054 whole entry, looked up): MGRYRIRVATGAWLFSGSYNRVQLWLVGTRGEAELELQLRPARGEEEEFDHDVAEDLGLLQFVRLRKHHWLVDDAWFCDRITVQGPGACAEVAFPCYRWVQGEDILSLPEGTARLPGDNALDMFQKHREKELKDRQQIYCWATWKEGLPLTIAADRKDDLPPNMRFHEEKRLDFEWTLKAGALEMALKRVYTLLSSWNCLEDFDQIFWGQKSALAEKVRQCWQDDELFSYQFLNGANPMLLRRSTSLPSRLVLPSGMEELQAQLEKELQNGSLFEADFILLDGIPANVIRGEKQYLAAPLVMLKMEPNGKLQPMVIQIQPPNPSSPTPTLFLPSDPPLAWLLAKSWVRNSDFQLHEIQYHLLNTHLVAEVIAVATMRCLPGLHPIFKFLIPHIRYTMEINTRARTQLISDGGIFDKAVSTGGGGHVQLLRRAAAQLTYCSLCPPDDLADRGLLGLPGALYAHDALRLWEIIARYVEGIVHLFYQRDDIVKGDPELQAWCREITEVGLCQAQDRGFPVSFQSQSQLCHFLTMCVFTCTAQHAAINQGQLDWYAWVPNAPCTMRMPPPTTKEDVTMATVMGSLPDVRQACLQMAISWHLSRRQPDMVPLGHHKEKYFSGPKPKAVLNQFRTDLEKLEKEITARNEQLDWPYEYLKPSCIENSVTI
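Purified human 12hLO at 150 nM in 25 mM Hepes, 0.01% Triton X-100, pH 7.0, preincubated 15 min at room temperature with compound. Reaction started with 40 uM arachidonic acid, 30 min at room temperature. Hydroperoxide measured by Fe-xylenol orange, 573/405 nm absorbance ratio.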
IL1B secr inh: qHTS for Inhibitors of Inflammasome Signaling: IL-1-beta AlphaLISA Primary Screen | THP-1 LPS/ATP IL-1B secretion, AlphaLISA, 16 h; active compounds read low | activity change, % at 57.5 µM | hit rate 4.7% among 360,000; in the data active = activity change below about -50%; inconclusive = mostly about -30% to -49%
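THP-1 cells pretreated 1 hr with compounds (up to 57.5 uM final), then stimulated with LPS (250 ng/mL final) plus ATP (1.25 mM final); secreted IL-1B measured by AlphaLISA after 16 hr, decreased signal indicating inhibition.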
TDP1 cell CPT: qHTS for Inhibitors of human tyrosyl-DNA phosphodiesterase 1 (TDP1): qHTS in cells in presence of CPT; chicken DT40 Tdp1-/-;hTDP1 cells + 20 nM CPT, ATP luminescence, 48 h; Potency, µM (titrated, usually from 46.2 µM), inactives show at the highest dose activity change, negative = growth inhibition, actives largely listed as inhibitors; hit rate 12% among 420,000; also: potency is read from the fitted curve at half-maximal effect; nearly all actives have a fitted effect of over 55% in size
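Cell growth measured by CellTiter-Glo luminescence after a minimum 48 h, 37 C compound exposure with 20 nM CPT in Tdp1-knockout DT40 cells stably expressing hTDP1, seeded 400/well; qHTS titration format.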
TDP1 cell noCPT: qHTS for Inhibitors of human tyrosyl-DNA phosphodiesterase 1 (TDP1): qHTS in cells in absence of CPT; DT40 Tdp1-/- hTDP1 cells, no CPT, ATP luminescence, 48 h; Potency, µM (titrated, usually from 46.2 µM), for inactives: top-dose activity change, negative = growth inhibition, most hits filed as inhibitors; hit rate 15% among 420,000; also: potency is read from the fitted curve at half-maximal effect; nearly all actives have a fitted effect of over 55% in size
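Chicken DT40 Tdp1-/- cells complemented with human TDP1, screened without camptothecin (DMSO vehicle only), 400 cells/well. Compounds pin-transferred, cells incubated at 37 °C for at least 48 hr. Growth read as ATP-dependent luminescence (CellTiter-Glo, 30 min at RT).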
HT1080 IDH1KD tx: qHTS for induction of synthetic lethality in tumor cells producing 2HG: qHTS for the HT-1080-IDH1KD cell line; AID 686971, 2013; hit rate 2% among 360,000; HT-1080 IDH1 knockdown viability, ATP luminescence, 48 h; Potency, µM (titrated, usually from 46.1 µM), without a hit: at the highest dose activity, negative = toxicity, usual class: cytotoxic;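 also: potency is read from the fitted curve at half-maximal effect; 0% = DMSO wells and -100% = cell-free medium wells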
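Using the IDH1-knockdown HT-1080 line run in the same batch and compound series as the NT line, viability after 48 h at 37 °C was determined by CellTiter-Glo luminescence and expressed as % activity.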
Active calls of the source: *; ? = inconclusive; . = no result given; [ ] = another dose, or the depositor's remark. The sample as a whole holds a higher share of hits than the screen did. Unless noted, calls follow the shape of the dose curve; as a rule, active = well fitted curve in the direction sought with a large enough effect; inconclusive = small, poorly fitted or top-dose-only effect, or another doubt; inactive = no such curve, though single readings can be large; an effect the other way counts as inactive or inconclusive. Unless noted, % is scaled to controls: 0 for no effect and ±100 for the full control effect.

SMILES | HT1080NT lethal | ALOX12 inh | IL1B secr inh | TDP1 cell CPT | TDP1 cell noCPT | HT1080 IDH1KD tx
CS(=O)(=O)c1ccc(C(=O)OCC(=O)N2CC(=O)Nc3ccccc32)cc1[N+](=O)[O-] | . | . | . | 1.12µM* | 0.708µM* | .
Cn1nccc1CN1CCC2(CNc3ccccc3[S+](=O)([O-])N2)C1 (stereo not drawn) | . | 64.6%[176 µM] | . | . | . | .
CCC(NC(=S)NCc1ccc(F)cc1)c1ccccc1 (stereo not drawn) | -11.3% | ? | -6.6 | ? | ? | -0.2%
O=C(NCCc1noc(-c2ccncc2)n1)c1ccccc1 | . | 8.91µM* | . | . | . | .
Cc1cccc(N2CCN(C(=O)C3CCN(C(=O)c4cc5sccc5n4C)CC3)CC2C)c1 (stereo not drawn) | . | -16.1% | . | 13µM* | 5.17µM* | .
N=c1c2ccccc2nnn1-c1ccc(C(F)(F)F)cc1 | 7.6% | -11.3% | -15.6 | ? | 6.51µM* | 8.3%
CC1=C(C(=O)Nc2ccc(C)cc2C)C2(CCCCC2)OC1=O | . | -24.5% | . | . | . | .
CN(C)CCNC1CCCCC1 | . | 16.7% | . | . | . | .
C[C@@H]1COC(=O)[C@H](CC(=O)OC(C)(C)C)C/C=C\C[C@@H](CC(=O)N[C@H](CO)Cc2ccccc2)C(=O)N1 | 4.6% | 8.1% | 22.0 | -1.5% | -2.5% | 2.6%
CCC(=O)N1c2ccc(S(=O)(=O)CCC(=O)Nc3ccc(Br)c(C)c3)cc2CC1C (stereo not drawn) | . | ? | . | 18.4µM* | 20.6µM* | .
CCCCn1nc(NC(=O)c2cccc(Cl)c2)c2cc3ccccc3nc21 | . | -3.8% | . | ? | ? | .
CCOc1cc(N2CCOCC2)c(OCC)cc1NC(=O)COC(=O)c1cccc2ccccc12 | 0.3% | -12.2% | -8.9 | ? | -27.5% | -5.4%
CCOC(=O)C1=C(CN2CCN(c3cc(C)ccc3C)CC2)NC(=O)NC1c1ccc(Cl)cc1 (stereo not drawn) | . | -0.2% | . | ? | 16.4µM* | .
O=C(O)c1cccc(-c2csc(C(O)(c3ccccc3)C(F)(F)F)n2)c1 (stereo not drawn) | 17.3% | 0.7% | -8.7 | 2.1% | -5.7% | 5.3%
CN(CCOc1ccc(Cl)cc1)C(=O)C1CCN(C(=O)c2ccc(Cl)cc2)CC1 | -0.8% | -1.6% | -60.6* | ? | ? | -5.8%
CC(C)(C)OC(=O)NCc1ccc(NC(=O)c2nc[nH]c2C(=O)N[C@@H](Cc2ccccc2)C(=O)OCc2ccccc2)cc1 | ? | 13.9% | -64.5* | ? | ? | ?
Cc1cc(C)n(Cc2ccc(C(=O)N3CCC(c4noc(-c5cccnc5)n4)C3)o2)n1 (stereo not drawn) | . | -8.2% | . | . | . | .
CC[C@]12c3[nH]c4ccc(OC)cc4c3CCN1C(=O)C(CC(=O)NCCCOC)C[C@@H]2C(=O)N1CCN(C(=O)C2CC2)CC1 (stereo partly drawn) | 0.8% | 0.0% | -1.8 | ? | 3.0% | 3.5%
CC(=O)Nc1ccc(CN2CC3(C2)C(=O)N(Cc2cccc(Cl)c2)C(=O)[C@@H]2C[C@@H](O)CN23)cc1 | . | 19.8% | . | . | . | .
CCOC(=O)c1c(C)oc2nc(C)nc(NCCCN3CCN(c4ccc(F)cc4)CC3)c12 | . | ? | . | 20.6µM* | 20.6µM* | .
